Measured values published in PubChem BioAssay (NCI).
About 83,000 compounds went through this panel and 20% of them were active in at least one assay; those are over-represented in the sample as a whole.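 The endpoint reported here, percent growth, reads 100 for growth as untreated, 0 for no net growth and -100 for all cells dead.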 Unmarked numbers belong to inactive results. Calls of active or inactive are those of the source. How the source made its calls: active means growth percent below 10; inactive means the rest.

Legend:
Test in all cases: NCI-60 one-dose screen, 48 h (100 = growth as untreated, 0 = no growth, -100 = all killed)
Conditions in all cases: 10 µM unless noted
[1] = system: SR leukemia
[2] = system: RPMI-8226 leukemia
[3] = system: OVCAR-8 ovarian
[4] = system: OVCAR-5 ovarian
[5] = system: OVCAR-4 ovarian
[6] = system: SK-OV-3 ovarian
[7] = system: OVCAR-3 ovarian
[8] = system: HS 578T breast
[9] = system: NCI/ADR-RES ovarian
[10] = system: IGROV1 ovarian

Row | SMILES | growth [1] | growth [2] | growth [3] | growth [4] | growth [5] | growth [6] | growth [7] | growth [8] | growth [9] | growth [10]
1 | CC1=C(Cl)C(=O)c2cc(C)ccc2C1=O | 89.3% | 99.6% | 92.4% | 107% | 103% | 105% | 105% | 104% | 105% | –
2 | S=c1ccnc[nH]1 | 131% | 110% | 100% | 101% | 117% | 113% | 111% | 113% | 100% | –
3 | O=C(/C=C/C12c3ccccc3C(c3ccccc31)C1C(=O)NC(=O)C12)c1ccco1 (stereo unspecified) | 13% | -7.21% (active) | 5.8% (active) | 44.3% | 53.4% | 42.7% | 11.7% | 31.4% | 42.3% | –
4 | Cn1cc(-c2nonc2-c2c[nH]c3ccccc23)c2cc(Br)ccc21 | 15.3% | 40.6% | 45% | 49% | 49.6% | 49.8% | 33.5% | 59.1% | 29.3% | –
5 | O=[N+]([O-])c1ccccc1Nc1ccc2ccccc2c1 | 88.1% | 82.7% | 88.6% | 113% | 88% | 84.7% | 96.3% | 72.5% | 105% | –
6 | C#CCOc1ccc2nc(CCl)c(Cl)c(Nc3cccc(C(F)(F)F)c3)c2c1 | 17.7% | 62.7% | 82.7% | 104% | 101% | 114% | 78.2% | 88.8% | 97.1% | –
7 | CC(C)(C)OC(=O)CN1CCc2c(sc3ncnc(N4CCN(c5ccc(F)cc5)CC4)c23)C1 | 79.8% | 57.7% | 73.2% | 82.8% | 85.5% | 102% | 90.5% | 70.4% | 79.7% | –
8 | COc1ccc2c(c1)c(-c1nc(-c3ccc4ccccc4c3)cs1)cn2C | 49.9% | 102% | 95.3% | 91.6% | 94.3% | 93% | 96.2% | – | 98% | –
9 | COc1cc(/C=N/NC(=O)c2ccc(-n3cc(-c4ccccc4)nn3)cc2)cc(OC)c1OC | 55.4% | 24% | 49% | 105% | 45.8% | 73.7% | 93% | 53.1% | 80.8% | –
10 | C=CN(C(=O)N1CCN(c2cc3c(cc2F)c(=O)c(C(=O)O)cn3C2CC2)CC1)c1nc(-c2ccc(Cl)cc2)cs1 | 33.2% | 15.9% | 67.3% | 85.7% | 78.4% | 74.7% | 53.9% | – | 90.6% | –
11 | CCOC(=O)c1nnn(Cc2cc(=O)oc3ccc(O)cc23)c1C | 92.8% | 96.7% | 107% | 101% | 109% | 105% | 107% | 93.5% | 108% | –
12 | COc1cc(C[C@H]2COc3cc(O)cc(O)c3C2=O)ccc1O | 19% | 18.2% | 28.1% | 101% | 63.1% | 29.2% | 14.1% | 13.7% | 20.9% | –
13 | Oc1ccc(-c2nc3ccc4[nH]ncc4c3c3c2CCCC3)c(F)c1 | -1.33% (active) | 33.2% | 38% | 59.7% | 51.3% | -6.45% (active) | 46.6% | – | 52% | –
14 | Cc1[nH]n(-c2cccc(Cl)c2)c(=O)c1/C=C1\C=c2ccccc2=CC1=O | 29.7% | 96.4% | 22.3% | 16.9% | -62.5% (active) | 15.3% | 63.2% | 82.2% | 75.3% | –
15 | CCOC(=O)c1nnn(-c2no[n+]([O-])c2-c2ccc(OC)cc2)c1COc1cccc2cccnc12 | 6.52% (active) | 4.48% (active) | 0.67% (active) | 48.6% | 27% | 12.4% | 16.8% | – | 9.15% (active) | –
16 | O=C1C(Cl)=C(Nc2ccccc2)C(=O)c2ccccc21 | -21% (active) | -7.02% (active) | -32.1% (active) | 75.7% | – | 75.1% | -96.7% (active) | – | -15.2% (active) | -77.6% (active)
17 | Cc1ccc(S(=O)(=O)c2nc(-c3ccccc3)oc2SCC(N)=O)cc1 | 94.6% | 96.8% | 111% | 86.9% | – | 98.3% | 94.9% | – | 99.5% | 101%
18 | N#CSc1c[nH]c2ccc(/C=C/C(=O)/C=C(O)/C=C/c3ccc4[nH]cc(SC#N)c4c3)cc12 | 2.57% (active) | 3.93% (active) | 9.71% (active) | 67.4% | – | 100% | 18.3% | 51.7% | 46.4% | 3.73% (active)
